These results are taken from PubChem BioAssay (NCI).

This is part of a sample that, as a whole, favours compounds with a hit. Of some 83,000 tested, about 20% had one in any assay.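 Step 1: grow cells in 96-well plates. Step 2: add test compound at a single concentration. Step 3: incubate 48 h. Step 4: record percent growth.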 Unmarked numbers belong to inactive results. Activity calls are given as the source filed them. How the source made its calls: active means growth percent below 10; inactive means the rest.

Among the test systems are NCI-H23 lung; NCI-H226 lung; NCI-H322M lung; HOP-62 NSCLC; NCI-H460 lung; 786-0 renal; MDA-MB-231 breast; SF-268 CNS; SF-539 CNS; M14 melanoma; U251 CNS; PC-3 prostate; SK-MEL-28 melanoma; UO-31 renal; OVCAR-3 ovarian; SW-620 colon; MCF7 breast; HCT-116 colon; KM12 colon; UACC-62 melanoma.
Assay in all cases: NCI-60 one-dose screen, 48 h (100 = growth as untreated, 0 = no growth, -100 = all killed)
Holding throughout (conditions): 10 µM unless noted

For the compound `COc1cc(/C=C\c2cc(OC)c(OC)c(OC)c2)cc(N/C=C\C(=O)c2ccc(OC(F)(F)F)cc2)c1OC`, the growth is 26.2% in the experiment with NCI-H23 lung; 54.4% in the experiment with NCI-H226 lung; 42.4% in the experiment on NCI-H322M lung; 23.8% with HOP-62 NSCLC; 4.92% (active) in the experiment on NCI-H460 lung; 34.3% with 786-0 renal. The growth in the experiment on MDA-MB-231 breast is -16.9% (active); in the experiment with SF-268 CNS, 41.7%; with SF-539 CNS, -31.5% (active); with M14 melanoma it was -4.87% (active); in the experiment on U251 CNS, 14.8%; in the experiment on PC-3 prostate, 42.6%. Further, the growth in the experiment with SK-MEL-28 melanoma was 62.2%; in the experiment with UO-31 renal it was 32.9%; in the experiment on OVCAR-3 ovarian, -8.54% (active); in the experiment on SW-620 colon, 26.3%; in the experiment on MCF7 breast, 17.2%; with HCT-116 colon it was 8.14% (active). The growth in the experiment on KM12 colon was 16.6%.

For the compound `CNC(=O)Oc1cccc(N(C)C)c1`, the growth with NCI-H23 lung is 106%; with NCI-H226 lung, 93.3%; in the experiment on NCI-H322M lung, 102%; with HOP-62 NSCLC, 101%; with NCI-H460 lung, 105%; with 786-0 renal it was 102%. Besides, the growth is 93% in the experiment with MDA-MB-231 breast; 106% in the experiment with SF-268 CNS; 100% in the experiment with SF-539 CNS; 107% in the experiment with M14 melanoma; 99.1% in the experiment with U251 CNS; 97.2% in the experiment with PC-3 prostate. Moreover, the growth was 100% in the experiment on UACC-62 melanoma; 111% in the experiment on SK-MEL-28 melanoma; 86.6% with UO-31 renal; 110% with OVCAR-3 ovarian; 104% in the experiment on SW-620 colon; 94.1% in the experiment on MCF7 breast. For the same compound, the growth in the experiment with HCT-116 colon was 113%; in the experiment with KM12 colon, 104%.

On to `O=S(=O)(c1ccc(Cl)cc1)C(Cl)(Cl)Cl`, for which the growth is 40.6% in the experiment on NCI-H23 lung; 60.8% in the experiment on NCI-H226 lung; 75.2% in the experiment on NCI-H322M lung; 78.5% with HOP-62 NSCLC; 80.4% in the experiment with NCI-H460 lung; 51.8% in the experiment on 786-0 renal. The growth with MDA-MB-231 breast was 42%; with SF-268 CNS it was 45.5%; in the experiment with SF-539 CNS, 33.8%; with M14 melanoma it was 8.38% (active); in the experiment with U251 CNS it was 52.1%; in the experiment on PC-3 prostate, 49.1%. Besides, the growth was 46.6% in the experiment with UACC-62 melanoma; 38.5% with SK-MEL-28 melanoma; 9.42% (active) in the experiment on UO-31 renal; -15.6% (active) with OVCAR-3 ovarian; 24.4% with SW-620 colon; 23.8% with MCF7 breast. Besides, the growth was 42.2% in the experiment on HCT-116 colon and 23.4% in the experiment on KM12 colon.

For the compound `S=P(NC1CCCCC1)(N1CC1)N1CC1`, the growth with NCI-H23 lung was 110%; in the experiment on NCI-H226 lung it was 113%; in the experiment on NCI-H322M lung, 113%; in the experiment with HOP-62 NSCLC it was 101%; in the experiment on NCI-H460 lung, 82.8%; with 786-0 renal it was 101%. Moreover, the growth was 104% in the experiment on MDA-MB-231 breast; 98.6% with SF-268 CNS; 107% in the experiment with SF-539 CNS; 105% with M14 melanoma; 101% in the experiment on U251 CNS; 91.4% in the experiment with UACC-62 melanoma. The growth is 122% in the experiment with SK-MEL-28 melanoma; 94.1% with UO-31 renal; 112% with OVCAR-3 ovarian; 96.5% in the experiment with SW-620 colon; 89% in the experiment with MCF7 breast; 93.3% in the experiment with HCT-116 colon. The growth with KM12 colon was 110%.

Turning to `CC(/C=N/N=C(N)N)=N/N=C(N)N`, the growth with NCI-H23 lung was 95.3%; with NCI-H226 lung it was 97.4%; in the experiment on NCI-H322M lung, 34.9%; in the experiment on HOP-62 NSCLC, 81.1%; in the experiment on NCI-H460 lung, 66.2%; in the experiment with 786-0 renal, 70.4%. Also, the growth with MDA-MB-231 breast was 102%; in the experiment on SF-268 CNS, 72.9%; in the experiment with SF-539 CNS it was 73.9%; with M14 melanoma, 92.4%; in the experiment with U251 CNS it was 89.6%; in the experiment with PC-3 prostate, 108%. Besides, the growth in the experiment with UACC-62 melanoma was 93.6%; in the experiment on SK-MEL-28 melanoma it was 96.4%; in the experiment with UO-31 renal, 69.9%; in the experiment with OVCAR-3 ovarian, 79.8%; in the experiment with SW-620 colon it was 98.5%; in the experiment with MCF7 breast, 98.1%. The figures for the growth in the experiment on HCT-116 colon and with KM12 colon were 83.9% and 73.1%, respectively.

As to `COc1ccc(OC)c(/C=C(/C)[N+](=O)[O-])c1`, the growth in the experiment on NCI-H23 lung was 53.8%; with NCI-H226 lung, 94.3%; with NCI-H322M lung it was 98%; with HOP-62 NSCLC, 38.9%; in the experiment on NCI-H460 lung, 33.1%; in the experiment with 786-0 renal, 90.9%. For the same compound, the growth with MDA-MB-231 breast was 68.4%; in the experiment on SF-268 CNS, 65.3%; with SF-539 CNS it was 84.4%; in the experiment with M14 melanoma it was 47%; in the experiment on U251 CNS, 26.7%; in the experiment on PC-3 prostate, 52.6%. Moreover, the growth is 63.4% with UACC-62 melanoma; 74.7% in the experiment with SK-MEL-28 melanoma; -46.3% (active) in the experiment with UO-31 renal; -11.3% (active) in the experiment with OVCAR-3 ovarian; -77% (active) in the experiment with SW-620 colon; 6.58% (active) in the experiment with MCF7 breast. The growth in the experiment on HCT-116 colon is -91.4% (active); in the experiment with KM12 colon, 26.5%.

As to `c1cnc2c(c1)ccc1ncccc12`, the growth in the experiment with NCI-H23 lung is 121%; with NCI-H226 lung it was 100%; with NCI-H322M lung, 123%; in the experiment with HOP-62 NSCLC it was 103%; in the experiment on NCI-H460 lung, 108%; with 786-0 renal, 105%. In addition, the growth was 108% in the experiment with MDA-MB-231 breast; 96.4% in the experiment on SF-268 CNS; 106% in the experiment with SF-539 CNS; 91% in the experiment on M14 melanoma; 105% with U251 CNS; 94.6% in the experiment on UACC-62 melanoma. The growth is 205% in the experiment on SK-MEL-28 melanoma; 93.2% in the experiment with UO-31 renal; 90.6% with OVCAR-3 ovarian; 144% in the experiment with SW-620 colon; 107% with MCF7 breast; 89.8% with HCT-116 colon. The growth with KM12 colon is 107%.

For `CC(C)(O)/C=C/C(=O)[C@](C)(O)[C@H]1[C@H](O)C[C@@]2(C)[C@@H]3CC=C4[C@@H](C=C(O)C(=O)C4(C)C)[C@]3(C)C(=O)C[C@]12C`, the growth with NCI-H23 lung was -40.1% (active); in the experiment with NCI-H226 lung, -33.9% (active); in the experiment on NCI-H322M lung, -20.1% (active); in the experiment on HOP-62 NSCLC, -64.2% (active); with NCI-H460 lung, -20.8% (active); in the experiment on 786-0 renal, -96.2% (active). The growth is -25% (active) in the experiment on MDA-MB-231 breast; -27.5% (active) in the experiment with SF-268 CNS; -53.6% (active) in the experiment with SF-539 CNS; -75.3% (active) with M14 melanoma; -77.5% (active) with U251 CNS; -58.8% (active) in the experiment with PC-3 prostate. In addition, the growth with UACC-62 melanoma is -29.9% (active); with UO-31 renal, -54.6% (active); with OVCAR-3 ovarian, -28.9% (active); in the experiment on SW-620 colon, -20% (active); with MCF7 breast it was 2.31% (active); with HCT-116 colon, -53.5% (active). The growth with KM12 colon is -60.9% (active).
